Assay outcomes deposited in PubChem BioAssay by National Center for Advancing Translational Sciences (NCATS).
Only some compounds are listed: those with a hit (about 19% of all), similar ones and a draw of the others.
ELG1 repair inh = inhibitors of ELG1-dependent DNA repair in HEK293T cells; HEK293T ELG1-luciferase reporter, luminescence, 16 h; DNA damage induced by 5-fluorouridine; Potency, µM (top dose mostly 46.1 µM), inactives show at the top dose activity change, negative = inhibition, actives largely listed as inhibitors; 330,000 tested, 2.3% active; note: potency is the fitted concentration of half-maximal effect; nearly all actives have a fitted effect of over 55% in size
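5-Fluorouridine DNA damage + compound/DMSO, 2,000 cells/well, 16 h, 37 °C/5% CO2. ONE-Glo, 30 min RT, luminescence. Readout = decrease in reporter signal.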
IL-1B inflam inh = inflammasome signaling inhibition, IL-1 beta readout. THP-1 LPS/ATP IL-1B secretion, AlphaLISA, 16 h; stronger effect = lower value. activity change, % at 57.5 µM. 360,000 tested, 4.7% active. AID 743279; in the data active = activity change below about -50%; inconclusive = mostly about -30% to -49%
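Secreted IL-1B measured by AlphaLISA bead assay after 16 h compound exposure of THP-1 cells; compounds (final up to 57.5 uM) added 1 h before LPS (250 ng/mL) and ATP (1.25 mM) stimulation; lower signal means less secretion.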
HT1080 IDH1KD tx = toxicity to HT-1080 IDH1 knockdown cells (counter line). HT-1080 IDH1 knockdown viability, ATP luminescence, 48 h. Potency, µM (series often up to 46.1 µM), inactives show top-dose activity, negative = toxicity, most hits filed as cytotoxic. 360,000 tested, 2% active;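 note: potency is the fitted concentration of half-maximal effect; 0% = DMSO wells and -100% = cell-free medium wells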
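Using the IDH1-knockdown HT-1080 line run in the same batch and compound series as the NT line, viability after 48 h at 37 °C was determined by CellTiter-Glo luminescence and expressed as % activity.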
TDP1 cell noCPT = qHTS for Inhibitors of human tyrosyl-DNA phosphodiesterase 1 (TDP1): qHTS in cells in absence of CPT; DT40 Tdp1-/- hTDP1 cells, no CPT, ATP luminescence, 48 h; 420,000 tested, 15% active; AID 686978, 2013; Potency, µM (highest dose often 46.2 µM), inactives show top-dose activity change, negative = growth inhibition, hits mostly inhibitors; note: potency is the fitted concentration of half-maximal effect; nearly all actives have a fitted effect of over 55% in size
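A cellular qHTS used chicken DT40 cells lacking endogenous Tdp1 but carrying stably transfected human TDP1. Compounds were applied without camptothecin, and cell growth kinetics were judged by ATP-dependent luminescence after ≥48 hr.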
HT1080-NT tox = kills 2HG-producing HT-1080-NT fibrosarcoma cells; HT-1080-NT fibrosarcoma viability, CellTiter-Glo ATP luminescence, 48 h; Potency, µM (titrated, usually from 46.1 µM), for the others: at the highest dose activity, negative = less viability, usual class: cytotoxic; 360,000 tested, 1.6% active; AID 686970;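 note: NT is the 2HG producing partner of a matched IDH1 knockdown line; potency is the fitted concentration of half-maximal effect; 0% = DMSO-treated cells and -100% = media-only wells without cells; nearly all actives have a fitted effect of over 55% in size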
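Compounds were tested in concentration-response format on HT-1080-NT cells for 48 hours at 37 degrees C. Cell viability came from CellTiter-Glo luminescence; curves were classified by r2, response magnitude and activity.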
DT40 TDP1 CPT = DT40-hTDP1 cell growth loss with CPT | Potency, µM (series often up to 46.2 µM), without a hit: at the highest dose activity change, negative = growth inhibition, most hits filed as inhibitors | AID 686979 | 420,000 tested, 12% active | chicken DT40 Tdp1-/-;hTDP1 cells + 20 nM CPT, ATP luminescence, 48 h; note: potency is the fitted concentration of half-maximal effect; nearly all actives have a fitted effect of over 55% in size
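Chicken DT40 Tdp1-/- cells complemented with human TDP1, 400 cells/well, exposed to compounds plus 20 nM camptothecin for at least 48 h at 37 C; viability read as ATP content by CellTiter-Glo luminescence.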
* marks the source's active call; other numbers are inactive results; ? = inconclusive; . = no result shown. Unless noted, calls come from the whole dose curve; as a rule, active = well fitted curve in the direction sought with a large enough effect; inconclusive = small, poorly fitted or top-dose-only effect, or another doubt; inactive = no such curve, though single readings can be large; an effect the other way counts as inactive or inconclusive. Unless noted, % is set by controls: 0 for no effect and ±100 for the full control effect.

SMILES	ELG1 repair inh	IL-1B inflam inh	HT1080 IDH1KD tx	TDP1 cell noCPT	HT1080-NT tox	DT40 TDP1 CPT
COc1cc(OC)cc(C(=O)Nc2nc3ccc(S(C)(=O)=O)cc3s2)c1	?	58	-22%	?	-20%	-25%
CCCC(=O)N1CCCC1(C)C(=O)NCCc1ccccn1 (stereo unspecified)	.	20	19%	6%	14%	-3%
COc1cccc2c1nc(C)c1cc(C)oc12	?	-2	0%	?	-7%	-24%
CCOc1ccc(CCNC(=O)Cn2ccc3cc(S(=O)(=O)N4CCCCCC4)ccc32)cc1	.	.	.	13µM*	.	21µM*
COc1ccc(C2CN=NC23CCc2ccccc2C3=O)cc1 (stereo unspecified)	?	87	16µM*	23µM*	?	?
COc1ccccc1N1CCN(Cc2cc(=O)oc3cc(C)cc(C)c23)CC1	.	28	17%	?	1%	?
COCCN1C(=O)CSCC1(C)C(=O)NC(C)C (stereo unspecified)	.	1	10%	45%	25%	-5%
COc1ccc(Cn2c(=O)[nH]c3cc(C(=O)NCCC(C)C)ccc3c2=O)cc1	.	.	.	-25%	.	2%
CNc1c(Cl)cc(/C=C2\C=Cc3ccccc32)cc1Cl	.	.	.	-12%	.	-24%
CC(=O)NN1C(=O)/C(=C\c2ccc(Br)o2)SC1=S	?	-97*	?	16µM*	?	?
CCCNC(=O)c1c[nH]c2ccc(S(=O)(=O)N(C)c3ccc(OCC)cc3)cc2c1=O	?	-3	-20%	23µM*	-10%	?
COc1ccccc1-c1nc(NCc2cnc(C)cn2)c2ccccc2n1	.	.	.	?	.	16µM*
CCC1CN(C(=O)N2CCC(C(=O)NCc3ccc(F)cc3)CC2)c2ccccc2O1 (stereo unspecified)	-14%	17	-9%	-14%	-11%	-30%
CCOC(=O)C1=C[C@@H](C(C)(C)C)N(S(=O)(=O)c2ccc(OC)cc2)[C@H]1c1ccccc1	.	-22	?	?	?	18µM*
COCCn1c(COC)nc2ccccc21	1%	33	8%	-1%	9%	1%
Cc1cccc(-n2nnc(-c3nc(-c4cccs4)no3)c2N)c1	.	.	.	-22%	.	-16%
COc1ccc(CCNC(=O)CCn2c(SCC(=O)N3CCCC3)nc3ccccc3c2=O)cc1OC	0%	10	-2%	?	1%	?
COc1ccc2nc(N=NC3=C(O)CC(C)(C)CC3=O)sc2c1	3%	141	?	5.8µM*	-17%	5.2µM*
COc1ccc(-c2cc(C(=O)Oc3ccc(C)cc3)c3cc(C)ccc3n2)cc1	.	.	.	-2%	.	-23%
CCN(CC)c1nc2c3c(nc4c(c3c1C#N)CC(=O)N4c1ccc(Cl)cc1)NC(C)=N2	?	-8	-1%	18µM*	-1%	?
COc1cccc(-c2c(C(=O)N/N=C(\C)c3cccs3)nnn2-c2nonc2N)c1	-9%	1	2%	?	13%	16µM*
Cc1csc(=Nc2ccc(S(=O)(=O)N3CCOCC3)cc2)n1Cc1ccco1	15µM*	-8	7%	23µM*	1%	23µM*
Cc1ccc(NC(=O)CN(C)S(=O)(=O)c2ccc(Br)s2)cc1F	?	-62*	-11%	?	-11%	2%
CS(=O)(=O)N1CCC2(CCN(Cc3ccc(C#N)cc3)CC2)CC1	.	.	.	-23%	.	7%
COc1ccc(-c2c(C(C)=O)c(C)nc3sc4c(c23)NC(c2ccccc2)NC4=O)cc1 (stereo unspecified)	-30%	33	6%	-27%	3%	1%
SMILES	ELG1 repair inh	IL-1B inflam inh	HT1080 IDH1KD tx	TDP1 cell noCPT	HT1080-NT tox	DT40 TDP1 CPT
CN(C(=O)COC(=O)c1ccccc1SCC(=O)NC1CCCCCCC1)C1CCS(=O)(=O)C1 (stereo unspecified)	21%	8	8%	?	9%	-20%
COc1ccc(C)cc1-n1nnnc1SCC(=O)Nc1cccnc1Cl	?	0	1%	21µM*	-1%	?
CC(=O)N/N=C/c1cc(C(C)(C)C)cc(/C=N/NC(C)=O)c1O	15µM*	49	?	26µM*	-27%	-29%
CCCC1=C(C(=O)OCC)C(c2cc(Cl)cc(OC)c2OCC(=O)OCC)NC(=O)N1 (stereo unspecified)	?	6	-1%	23µM*	-6%	?
COc1ccc(-c2nc3cc(NC(=O)Cc4ccc(Cl)cc4)ccc3o2)cc1OC	.	.	.	13µM*	.	16µM*
CC(C)CN(CC(C)C)CC(O)Cn1cc(/C=C/C(=O)c2ccccc2)c2ccccc21 (stereo unspecified)	.	.	.	4.6µM*	.	4.1µM*
Cc1ccc(CNC(=O)C2CCCN(c3nc(C)cc(C)n3)C2)cc1 (stereo unspecified)	0%	14	-2%	1%	1%	-15%
CCN1CCN(c2ccc(S(=O)(=O)N3CCCCC3)cc2NC(=O)c2ccc(F)cc2)CC1	2%	-9	-25%	21µM*	-4%	?
O=C(CCl)Nc1cccc(S(=O)(=O)N2CCCCCC2)c1	?	-102*	18µM*	5.2µM*	?	4.1µM*
CCc1ccc2c(c1)C1(C(=O)N2)N2CCCC2C(C(=O)c2ccc3ccccc3c2)C12C(=O)Nc1ccccc12 (stereo unspecified)	?	-99*	21µM*	?	18µM*	?
Nc1nc(CSC(=S)N2CCCCC2)nc(Nc2ccccc2)n1	?	?	-1%	?	-4%	?
CC(C)N(C(=O)CSc1nnc(CSc2ncccn2)n1C)C(C)C	2%	-2	1%	-8%	-1%	5%
Cn1/c(=N/N=C/c2ccccn2)sc2ccccc21	?	?	-2%	?	-6%	16%
Cc1cc(C)cc(-n2ccnc2SCC(=O)Nc2ccc(C)c(Cl)c2)c1	.	.	.	18µM*	.	16µM*
O=C(NCCCN1CCCCC1)c1ccc2c(c1)sc1nc(-c3ccc(F)cc3)cn12	.	.	.	2.3µM*	.	4.1µM*
